In PubChem BioAssay (Tox21):
Records with an inconclusive call do not appear. The source made the active and inactive calls. Unless noted, calls follow the shape of the dose curve; as a rule, active = well fitted curve in the direction sought with a large enough effect in the repeat runs; inconclusive = weak or mixed curves; inactive = no such curve, though single readings can be large; an effect the other way counts as inactive or inconclusive.

Tests used:
[1] = molecular target: Progesterone receptor (Homo sapiens) (UniProt P06401); experiment: qHTS assay to identify small molecule antagonists of the progesterone receptor (PR) signaling pathway (AID 1346795; active = well fitted inhibition curve with a large enough effect in the signal ratio in the repeat runs, not every such curve was filed as active; the % refers to the signal ratio; also: % is scaled to controls: 0 for no effect and ±100 for the full control effect)
Progesterone receptor (Homo sapiens), sequence (P06401 whole entry, looked up): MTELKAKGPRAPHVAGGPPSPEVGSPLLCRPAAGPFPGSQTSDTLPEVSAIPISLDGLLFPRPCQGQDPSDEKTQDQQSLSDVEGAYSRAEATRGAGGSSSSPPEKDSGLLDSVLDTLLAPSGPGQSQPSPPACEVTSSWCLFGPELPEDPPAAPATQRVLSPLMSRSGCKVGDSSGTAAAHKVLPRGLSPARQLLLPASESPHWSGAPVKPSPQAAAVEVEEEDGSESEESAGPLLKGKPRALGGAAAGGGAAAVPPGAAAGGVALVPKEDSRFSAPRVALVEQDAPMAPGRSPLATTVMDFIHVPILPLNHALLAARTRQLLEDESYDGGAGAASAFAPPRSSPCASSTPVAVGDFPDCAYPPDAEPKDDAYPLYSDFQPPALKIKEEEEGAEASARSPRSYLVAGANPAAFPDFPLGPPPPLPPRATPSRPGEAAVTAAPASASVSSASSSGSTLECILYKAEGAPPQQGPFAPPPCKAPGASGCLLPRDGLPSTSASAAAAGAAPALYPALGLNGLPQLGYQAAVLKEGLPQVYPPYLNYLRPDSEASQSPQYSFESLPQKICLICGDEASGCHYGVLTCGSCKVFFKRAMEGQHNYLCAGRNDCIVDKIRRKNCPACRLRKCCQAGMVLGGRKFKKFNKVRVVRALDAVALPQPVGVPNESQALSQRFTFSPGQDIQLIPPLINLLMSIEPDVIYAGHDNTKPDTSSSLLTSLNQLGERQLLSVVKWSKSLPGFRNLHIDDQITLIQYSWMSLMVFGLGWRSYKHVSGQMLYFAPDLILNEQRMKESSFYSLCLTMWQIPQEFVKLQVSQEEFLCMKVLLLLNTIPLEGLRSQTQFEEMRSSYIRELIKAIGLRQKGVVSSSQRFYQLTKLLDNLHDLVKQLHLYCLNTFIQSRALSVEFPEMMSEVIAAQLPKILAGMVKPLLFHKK
Procedure, shortened: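 Read-out is fluorescence from the LiveBLAzer B/G FRET substrate, cleaved by a UAS-controlled beta-lactamase in PR-UAS-bla HEK293T cells after 16 hr exposure to compound plus 1 nM promegestone (final), followed by 2 hr at room temperature.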

[2] = qHTS assay to identify small molecule antagonists of the TGF-beta/Smad signaling pathway - cell viability counter screen (AID 1346824); also: % is scaled to controls: 0 for no effect and ±100 for the full control effect; nearly all actives have a fitted effect of over 50% in size
Procedure, shortened: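 Cytotoxicity counter-screen run in the same wells as the beta-lactamase Smad reporter read: CellTiter-Glo luminescence after 30 min at room temperature. HEK 293T SBE-bla cells had 5 hr compound exposure at 37 C with TGF-beta1 (0.25 ng/mL stock).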

[3] = qHTS assay to identify small molecule agonists of the TGF-beta/Smad signaling pathway - cell viability counter screen (AID 1346829); also: top concentration of the series differs between compounds; % is scaled to controls: 0 for no effect and ±100 for the full control effect; nearly all actives have a fitted effect of over 45% in size
Procedure, shortened: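 Here the cytotoxicity of library compounds is measured in SBE-bla HEK 293T cells treated for 5 hr, using CellTiter-Glo added to wells already read for the beta-lactamase reporter.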

[4] = qHTS assay to identify small molecule agonists of the TGF-beta/Smad signaling pathway (AID 1346859; active = well fitted activation curve with a large enough effect in the signal ratio in the repeat runs, not every such curve was filed as active; the % refers to the signal ratio; also: series mostly up to about 77 µM; % is scaled to controls: 0 for no effect and ±100 for the full control effect)
Procedure, shortened: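 SBE-bla HEK 293T, 4,000 cells/well, plated o/n; cpd in DMSO, 5 hr, 37 C/5% CO2; B/G FRET substrate 2 hr RT; ex 405, em 460/530 nm.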

[5] = molecular target: Thyrotropin-releasing hormone receptor (Homo sapiens) (UniProt P34981); experiment: qHTS assay to identify small molecule antagonists of the thyrotropin-releasing hormone receptor (TRHR) signaling pathway (AID 1346877; active = well fitted inhibition curve with a large enough effect in the repeat runs, not every such curve was filed as active; also: series mostly up to about 51 µM; % is scaled to controls: 0 for no effect and ±100 for the full control effect)
Thyrotropin-releasing hormone receptor (Homo sapiens), sequence (P34981 whole entry, looked up): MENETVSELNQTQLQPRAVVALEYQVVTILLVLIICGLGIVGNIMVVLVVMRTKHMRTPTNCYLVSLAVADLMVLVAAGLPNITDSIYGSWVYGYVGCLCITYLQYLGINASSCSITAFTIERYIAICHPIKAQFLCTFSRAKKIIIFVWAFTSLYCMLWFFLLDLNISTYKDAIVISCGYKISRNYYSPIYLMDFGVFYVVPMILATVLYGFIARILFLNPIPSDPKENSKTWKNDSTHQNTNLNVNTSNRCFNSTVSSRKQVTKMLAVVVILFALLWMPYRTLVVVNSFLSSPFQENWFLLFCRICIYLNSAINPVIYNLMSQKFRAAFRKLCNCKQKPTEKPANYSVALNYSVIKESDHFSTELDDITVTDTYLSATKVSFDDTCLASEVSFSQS
Procedure, shortened: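 TRHR-expressing HEK293 cells were seeded, cultured 18 h at 37 °C, then loaded with calcium dye for 2 h. Compounds were pre-incubated 5 min at room temperature before 1 nM TRH (final) was added, and kinetic fluorescence was recorded for 3 min.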

[6] = molecular target: Thyrotropin-releasing hormone receptor (Homo sapiens) (UniProt P34981); experiment: qHTS assay to identify small molecule agonists of the thyrotropin-releasing hormone receptor (TRHR) signaling pathway (AID 1346891; calls by dose curve; also: series mostly up to about 58 µM; % is scaled to controls: 0 for no effect and ±100 for the full control effect)
Procedure, shortened: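 Intracellular calcium rise, read as fluorescence every second for 3 min, served as the agonist signal in dye-loaded HEK293 cells expressing TRHR; each compound ran at 15 concentrations in triplicate.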

[7] = Caspase-3/7 induction in CHO-K1 cells by small molecules, qHTS cell viability counter screen (AID 1346979); also: nearly all actives have a fitted effect of over 35% in size; also: potency is read from the fitted curve at half-maximal effect
Procedure, shortened: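 Cells (CHO-K1, wild type) are plated at 1,500 per well and incubated 5hr. Test compounds in DMSO are then pinned in, followed by 16hr at 37C and 5% CO2. Viability is read by CellTiter-Fluor fluorescence after 1hr.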

[8] = Caspase-3/7 induction in CHO-K1 cells by small molecules, qHTS assay (AID 1346980); also: % is scaled to controls: 0 for no effect and ±100 for the full control effect; nearly all actives have a fitted effect of over 15% in size
Procedure, shortened: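 Luminescent Caspase-Glo 3/7 read (30min, room temperature) quantified apoptosis induction. Cells were wild-type CHO-K1, treated with compound for 17hr at 37 C and 5% CO2.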

[9] = Caspase-3/7 induction in HepG2 cells by small molecules, qHTS cell viability counter screen (AID 1346981); also: nearly all actives have a fitted effect of over 30% in size; also: potency is read from the fitted curve at half-maximal effect
Procedure, shortened: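 Wild-type HepG2 cells (2,000/well) were allowed to settle for 5 hr at 37 C, 5% CO2, then dosed with compounds in DMSO by pin transfer. After 16 hr at 37 C, CellTiter-Fluor was added and fluorescence read 1 hr later.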

[10] = molecular target: Nuclear receptor subfamily 1 group I member 2 (Homo sapiens) (UniProt O75469); experiment: Human pregnane X receptor (PXR) small molecule agonists, qHTS assay (AID 1346982); also: nearly all actives have a fitted effect of over 35% in size; also: potency is read from the fitted curve at half-maximal effect
Nuclear receptor subfamily 1 group I member 2 (Homo sapiens), sequence (O75469 whole entry, looked up): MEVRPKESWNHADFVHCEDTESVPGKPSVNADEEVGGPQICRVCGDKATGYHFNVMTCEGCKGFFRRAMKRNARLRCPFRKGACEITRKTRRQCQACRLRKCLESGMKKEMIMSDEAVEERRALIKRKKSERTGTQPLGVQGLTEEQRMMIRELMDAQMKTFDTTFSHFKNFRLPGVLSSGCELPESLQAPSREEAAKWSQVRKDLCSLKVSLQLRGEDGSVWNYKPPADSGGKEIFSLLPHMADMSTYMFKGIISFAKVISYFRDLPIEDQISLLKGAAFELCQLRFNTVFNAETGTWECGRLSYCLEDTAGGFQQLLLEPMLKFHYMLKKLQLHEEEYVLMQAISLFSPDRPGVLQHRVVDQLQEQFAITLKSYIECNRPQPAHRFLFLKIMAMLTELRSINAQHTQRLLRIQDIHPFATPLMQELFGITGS
Procedure, shortened: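 PXR-Luc HepG2 cells (CYP3A4 promoter-driven luciferase) were seeded in medium with 5% charcoal-stripped FBS, left 5 hr at 37 C, then exposed to compounds in DMSO for 24 hr. Luminescence was read after ONE-Glo addition.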

[11] = molecular target: Nuclear receptor subfamily 1 group I member 2 (Rattus norvegicus) (UniProt Q9R1A7); experiment: Rat pregnane X receptor (rPXR) activation by small molecules, qHTS assay (AID 1346983); settings: rPXR luciferase reporter cells, One-Glo luminescence, 24 h; max activation: hits give high values; also: % is scaled to controls: 0 for no effect and ±100 for the full control effect; nearly all actives have a fitted effect of over 20% in size
Nuclear receptor subfamily 1 group I member 2 (Rattus norvegicus), sequence (Q9R1A7 whole entry, looked up): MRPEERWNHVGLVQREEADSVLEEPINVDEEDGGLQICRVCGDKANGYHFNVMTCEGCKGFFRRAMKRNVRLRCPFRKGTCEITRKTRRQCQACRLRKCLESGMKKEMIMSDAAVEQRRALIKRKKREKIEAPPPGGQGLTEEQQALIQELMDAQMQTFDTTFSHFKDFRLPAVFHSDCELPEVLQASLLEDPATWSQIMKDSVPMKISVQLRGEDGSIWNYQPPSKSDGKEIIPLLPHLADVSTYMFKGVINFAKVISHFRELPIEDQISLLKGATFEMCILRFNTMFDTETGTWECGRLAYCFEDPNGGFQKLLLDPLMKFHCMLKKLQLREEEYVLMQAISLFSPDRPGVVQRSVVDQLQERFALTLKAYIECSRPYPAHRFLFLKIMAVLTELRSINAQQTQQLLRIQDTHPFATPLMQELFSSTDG
Procedure, shortened: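 Luminescent readout (One-Glo luciferase, 30 min room temperature) followed 24 hr compound treatment at 37 C of rPXR cells plated 2,000 per well and preincubated 5hr; qHTS format with compounds delivered in DMSO.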

[12] = molecular target: Nuclear receptor subfamily 1 group I member 2 (Homo sapiens) (UniProt O75469); experiment: CYP3A4 induction through human pregnane X receptor (PXR) by small molecules, qHTS assay (AID 1346984); also: potency is read from the fitted curve at half-maximal effect; nearly all actives have a fitted effect of over 40% in size
Procedure, shortened: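 DPX-2 cells (HepG2 co-transfected with PXR and CYP3A4 promoter-luciferase) treated with compounds 24 h at 37C; luciferin-IPA CYP3A4 substrate 3uM final added for 3 h, then One-Glo; luminescence read. qHTS format.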

[13] = molecular target: Nuclear receptor subfamily 1 group I member 2 (Homo sapiens) (UniProt O75469); experiment: Human pregnane X receptor (PXR) activation by small molecules, qHTS assay (AID 1346985); also: potency is read from the fitted curve at half-maximal effect; nearly all actives have a fitted effect of over 40% in size
Procedure, shortened: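 DPX-2 cells (HepG2 co-transfected with a PXR response element and a CYP3A4-promoter luciferase construct) were seeded at 2,000 per well, rested 5 hr at 37C, then exposed to DMSO-dissolved compounds for 24 hr. Activation was read as luciferase luminescence.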

[14] = molecular target: Cytochrome P450 2C19 (Homo sapiens) (UniProt P33261); experiment: Cytochrome P450 Family 2 Subfamily C Member 19 (CYP2C19) small molecule antagonists: luciferase reporter qHTS assay (AID 1671197); also: nearly all actives have a fitted effect of over 65% in size; also: potency is read from the fitted curve at half-maximal effect
Cytochrome P450 2C19 (Homo sapiens), sequence (P33261 whole entry, looked up): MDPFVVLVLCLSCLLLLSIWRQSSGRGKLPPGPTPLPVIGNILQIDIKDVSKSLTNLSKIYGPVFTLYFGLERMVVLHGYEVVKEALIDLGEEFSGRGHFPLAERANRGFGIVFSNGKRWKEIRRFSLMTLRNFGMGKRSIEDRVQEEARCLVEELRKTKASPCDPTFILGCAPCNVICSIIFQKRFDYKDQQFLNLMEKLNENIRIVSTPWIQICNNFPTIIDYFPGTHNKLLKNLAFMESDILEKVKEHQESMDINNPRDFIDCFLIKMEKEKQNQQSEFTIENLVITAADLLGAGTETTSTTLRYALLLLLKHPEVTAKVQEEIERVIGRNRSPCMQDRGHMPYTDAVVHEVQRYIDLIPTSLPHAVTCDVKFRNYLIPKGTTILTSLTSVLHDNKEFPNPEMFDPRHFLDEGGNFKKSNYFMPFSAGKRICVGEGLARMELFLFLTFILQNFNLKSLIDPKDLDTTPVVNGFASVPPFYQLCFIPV
Procedure, shortened: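 Light output is proportional to CYP2C19 activity: proluciferin substrate is converted to luciferin, then detected by a luciferin detection reagent that also stops the 1 h, 37C NADPH-driven reaction. Ketoconazole serves as positive control.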

[15] = qHTS assay to identify small molecule antagonists of the progesterone receptor (PR) signaling pathway - cell viability counter screen (AID 1346798);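 also: HEK293T PR-UAS-bla cells stimulated with the agonist R5020; series mostly up to about 92 µM; % is scaled to controls: 0 for no effect and ±100 for the full control effect; nearly all actives have a fitted effect of over 50% in size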
Procedure, shortened: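 HEK293T PR-UAS-bla, 2% charcoal-stripped FBS; 4 hr pre-plate; cpd + R5020, 16 h 37C; LiveBLAzer read first; then CellTiter-Glo 30 min RT, luminescence.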

[16] = qHTS assay to identify small molecule agonists of the progesterone receptor (PR) signaling pathway - cell viability counter screen (AID 1346799; calls by dose curve; also: % is scaled to controls: 0 for no effect and ±100 for the full control effect; nearly all actives have a fitted effect of over 45% in size)
Procedure, shortened: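 Luminescence from CellTiter-Glo, added after the beta-lactamase FRET read in the same wells, gave cytotoxicity in PR-UAS-bla HEK293T cells treated with compounds for 16 hr at 37C.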

[17] = Human pregnane X receptor (PXR) small molecule agonists, qHTS cell viability counter screen (AID 1346977); also: nearly all actives have a fitted effect of over 50% in size; also: potency is read from the fitted curve at half-maximal effect
Procedure, shortened: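 PXR-Luc HepG2, 2,000 cells/well, 5% charcoal-stripped FBS; 5hr settle; cpd 24hr, 37C/5% CO2; CellTiter-Fluor at 23hr, read 1hr later (fluorescence).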

[18] = Caspase-3/7 induction in HepG2 cells by small molecules, qHTS assay (AID 1346978); also: % is scaled to controls: 0 for no effect and ±100 for the full control effect; nearly all actives have a fitted effect of over 15% in size
Procedure, shortened: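 Caspase-3/7 induction was measured by Caspase-Glo 3/7 luminescence (30 min, room temperature) after a 17 hr compound exposure of wild-type HepG2 cells seeded at 2,000 per well and pre-incubated 5 hr.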

[19] = molecular target: Cytochrome P450 2D6 (Homo sapiens) (UniProt P10635); experiment: Cytochrome P450 Family 2 Subfamily D Member 6 (CYP2D6) small molecule antagonists: luciferase reporter qHTS assay (AID 1671196); also: nearly all actives have a fitted effect of over 50% in size; also: potency is read from the fitted curve at half-maximal effect
Cytochrome P450 2D6 (Homo sapiens), sequence (P10635 whole entry, looked up): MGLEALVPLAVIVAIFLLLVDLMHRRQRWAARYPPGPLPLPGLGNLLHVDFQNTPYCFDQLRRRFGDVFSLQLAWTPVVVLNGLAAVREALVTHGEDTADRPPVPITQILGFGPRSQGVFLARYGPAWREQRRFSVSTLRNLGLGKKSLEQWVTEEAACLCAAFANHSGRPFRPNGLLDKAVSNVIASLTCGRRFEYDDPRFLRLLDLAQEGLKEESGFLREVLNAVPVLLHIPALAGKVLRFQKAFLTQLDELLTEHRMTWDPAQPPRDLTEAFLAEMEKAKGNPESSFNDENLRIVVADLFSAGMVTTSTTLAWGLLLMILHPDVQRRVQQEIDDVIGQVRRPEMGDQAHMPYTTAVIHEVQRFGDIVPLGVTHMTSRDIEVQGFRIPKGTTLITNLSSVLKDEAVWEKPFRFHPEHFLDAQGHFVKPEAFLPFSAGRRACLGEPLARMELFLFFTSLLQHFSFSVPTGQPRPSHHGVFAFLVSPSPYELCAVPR
Procedure, shortened: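 CYP2D6 enzyme–substrate mix was held with compound for 10 min at room temperature, then NADPH regeneration solution was added and the reaction ran 1 h at room temperature. Luciferin product was detected by luminescence after 20 min with detection reagent.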

CC(C)(Cc1c[nH]c2ccccc12)NCC(O)COc1ccccc1C#N (centres undefined)
active: Potency [12] 12.6 µM | Potency [13] 28.2 µM
inactive: Potency [1] | outcome [2] | outcome [3] | outcome [4] | outcome [5] | outcome [6] | Potency [7] | Potency [8] | Potency [9] | Potency [10] | max activation [11] 11.7% | Potency [14]

c1ccc(-c2ccc(-c3ccccc3)cc2)cc1
active: Potency [10] 1.77 µM
inactive: activity change, negative = cytotoxicity [15] 3.71% [at 18.9 µM] | activity change, negative = cytotoxicity [16] 0% [at 19 µM] | viability change, negative = cytotoxic [2] -15.2% [at 15.8 µM] | activity change, negative = cytotoxicity [3] -3.25% [at 15.8 µM] | activation [4] 0.211% [at 15.8 µM] | activity, negative = inhibition [5] -0.349% [at 10.5 µM] | activation [6] 0.249% [at 11.8 µM] | activity change, negative = cytotoxicity [17] 0.816% [at 19 µM] | caspase activation [18] -3.46% [at 19 µM] | activity change, negative = cytotoxicity [7] 11.6% [at 19 µM] | activity change, negative = cytotoxicity [9] 6.27% [at 19 µM] | activity change, negative = inhibition [19] -3.95% [at 23.6 µM]

O=[N+]([O-])c1ccc(Cl)cc1Cl
inactive: Potency [1] | Potency [15] | outcome [2] | outcome [3] | outcome [5] | outcome [6] | Potency [17] | Potency [18] | Potency [7] | Potency [8] | Potency [9] | Potency [10] | Potency [14]

CCN(CC)CC(=O)OCC(=O)[C@@]1(O)CC[C@H]2[C@@H]3CCC4=CC(=O)CC[C@]4(C)[C@H]3[C@@H](O)C[C@@]21C
inactive: Potency [15] | Potency [16] | outcome [2] | outcome [3] | outcome [5] | outcome [6] | Potency [17] | Potency [18] | Potency [7] | Potency [8] | Potency [9] | Potency [19] | Potency [14]

CC(=O)Oc1cccc2c1C(=O)c1c(OC(C)=O)cc(C(=O)O)cc1C2=O
active: Potency [17] 29.8 µM | Potency [7] 29.8 µM | Potency [9] 29.8 µM
inactive: outcome [2] | outcome [3] | outcome [5] | outcome [6] | Potency [18] | Potency [8] | Potency [10] | Potency [14]

N#Cc1ccc(CC(=O)c2cccc(C(F)(F)F)c2)cc1
inactive: Potency [15] | outcome [3] | outcome [4] | outcome [5] | outcome [6] | Potency [17] | Potency [18] | Potency [7] | Potency [8] | Potency [9]
active: Potency [19] 63.3 µM | Potency [14] 20 µM

CC(=O)c1ccc(Cl)c(Cl)c1Cl
inactive: Potency [15] | Potency [16] | outcome [2] | outcome [3] | outcome [4] | outcome [5] | outcome [6] | Potency [17] | Potency [7] | Potency [8] | Potency [9] | Potency [10] | Potency [19]
active: Potency [14] 70.9 µM

CCOc1ccc(NC(C)=O)cc1N
inactive: Potency [16] | outcome [2] | outcome [3] | outcome [4] | Potency [18] | Potency [7] | Potency [8] | Potency [9]
active: Potency [10] 31.1 µM | Potency [14] 36.1 µM

O=C(O)c1ccc(O)c(O)c1
inactive: Potency [1] | Potency [15] | Potency [16] | outcome [3] | outcome [4] | outcome [5] | outcome [6] | Potency [17] | Potency [18] | Potency [8] | Potency [9] | Potency [10] | Potency [19]
active: Potency [14] 79.6 µM
